This is an account of results in PubChem BioAssay (NCI).

Structures are written as SMILES. Values joined by “and” are separate entries in the source; they are usually repeats but may differ in a detail not shown here. Identical values can stand only once. The panel holds about 83,000 compounds, 20% with a hit somewhere; the sample as a whole holds those more often.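 Results are percent growth after 48 hours of single-concentration exposure. 100 means growth as in untreated cells, lower positive values show inhibition; negative values down to -100 show cell death.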 Active and inactive are the calls of the source.

The test system of the first assay is TK-10 renal. Description: NCI-60 one-dose screen, 48 h (100 = growth as untreated, 0 = no growth, -100 = all killed). The note with it: 10 µM. How it is done:
Growth inhibition of the TK-10 human tumor cell line is measured as a screen for anti-cancer activity. Cells are grown in 96 well plates and exposed to the test compound for 48 hours. Compounds are tested at a single concentration, which is 10^-5 M for most compounds. The reported endpoint is percent growth (GI% or GIPRCNT), where numbers from 0 - 100% represent growth inhibition, and numbers from -100% - 0 represent cell death. For example, a value of 40 represents 60% growth inhibition. A value of 0 means no net growth occurred over the course of the experiment. A value of -40 indicates 40% of cells at the beginning of the experiment died by the end of the experiment. A value of -100 means all cells are dead at the end of the experiment.
NCI-60 Human Tumor Cell Lines Screen was performed using the standard one-dose NCI protocol, which is described in more detail at https://dtp.cancer.gov/discovery_development/nci-60/default.htm.
Compounds with GIPRCNT values below 10 were considered active. Activity score was based on GIPRCNT using the following formula: […]
Score is 0 for GIPRCNT values of 100 or above, 50 for GIPRCNT values of 0, and 100 for GIPRCNT values of -100.
`Cc1[nH]c(-c2nc3ccccc3[nH]2)c(C)c1C(=O)NC(C)C1CCCCC1` (stereo not given): the growth is 103% (inactive).

Staying with this assay, now noted: 10 µM unless noted.
On to `CNC(=O)c1cccc(-c2ccc3c(N4CCOC[C@@H]4C)nc(N4CCOC[C@@H]4C)nc3n2)c1`, for which the growth is -11.3% (active) and -31.2% (active).
Same read-out and setting: as for `N#CC1(C#N)C2CCCCC23OC(=N)C1(C#N)C(c1ccccc1)O3` (stereo not given), the figure is -29% [100 µM] (active); as for `CN(C)c1ccc2nc3ccc(N)cc3[n+](-c3ccccc3)c2c1`, 20.6% (inactive); as for `COc1cc(Oc2c(C)c(Cl)c(OC)c(Cl)c2OC)c2c(c1Cl)COC2=O`, 20.3% [100 µM] (inactive) and 9.52% [100 µM] (active).
As for `CCCCCN(CCCCC)CC(O)c1cc2c(c3ccccc13)CCCC2` (stereo not given), the growth is 87.5% (inactive) and 73.4% (inactive).
With `COc1cc(NS(C)(=O)=O)ccc1Nc1c2ccccc2nc2c(C)cccc12`, the growth was -39.5% (active) and -35.3% (active).
In the case of `CC[N+](CC)(CC(=O)Nc1c(C)cccc1C)Cc1ccccc1`, the growth is 144% (inactive) and 90.9% (inactive).
On to `CNc1ccc2nc3ccc(=[N+](C)C)cc-3sc2c1`, for which the growth was -3.64% (active) and 17.3% (inactive).
The same measure, in the same setting: as for `CCOc1ccc2cc(-c3nn(CC4CCNCC4)c4ncnc(N)c34)ccc2c1`, the figure is 77.1% (inactive) and 80.5% (inactive); as for `Cc1ccc(/C=N/Nc2nncc3ccccc23)s1`, 105% [100 µM] (inactive) and 21.6% [100 µM] (inactive).
Same read-out and setting: as for `Oc1ccccc1C=NCC1CCC(CN=Cc2ccccc2O)CC1` (stereo not given), the figure is 98.2% (inactive); as for `CCN(CC)CCCC(CNc1ccnc2cc(Cl)ccc12)c1ccc(Cl)cc1` (stereo not given), -76.7% (active) and 14.7% (inactive); as for `C[C@@H]1C[C@](O)([C@@H](C)Cl)C(=O)O[C@@H]2CCN3CC=C(COC(=O)[C@]1(C)O)[C@H]23`, 66.6% [100 µM] (inactive) and 88% [100 µM] (inactive).
As to `O=C(Nc1ccc([N+](=O)[O-])cc1Cl)c1cc(Cl)ccc1O`, the growth is -5.15% (active) and 7.49% (active).
Still for that read-out and setting: the same measure for `NC(=S)NN=C1CCC(C2CCCCC2)CC1` (stereo not given): 113% (inactive) and 104% (inactive); for `NC1N=C(c2ccc(Cl)cc2)C2=C(N1)c1ccccc1CC2` (stereo not given): 76.2% [100 µM] (inactive) and -97.6% [100 µM] (active).
The same measure, in the same setting: the same measure for `CN1C(=O)C(N=Nc2ccc([N+](=O)[O-])cc2)SC1=S` (stereo not given): 86.8% (inactive) and 101% (inactive).
Still for that read-out and setting: the same measure for `CC1(c2ccc3ccccc3c2)CCC(=O)O1` (stereo not given): 93.5% (inactive); for `CCCCC1C(=O)N(c2ccc(S(=O)(=O)Nc3ccccn3)cc2)N(c2ccc(O)c(C(=O)O)c2)C1=O` (stereo not given): 102% [100 µM] (inactive) and 94.2% [100 µM] (inactive).
For the compound `COC(=O)C(/C(=N/NC(N)=O)C(=O)Nc1ccc(C)cc1)c1nc2ccc([N+](=O)[O-])cc2[nH]c1=O` (stereo not given), the growth was 111% [100 µM] (inactive) and 43.2% [100 µM] (inactive).
Still for that read-out and setting: the same measure for `CCOc1cc2c(cc1O)C=C[C@@H]1[C@@H]2CC[C@]2(C)[C@@H](O)CC[C@@H]12`: -4.09% [100 µM] (active) and -100% [100 µM] (active).
As to `CC(C)O/N=C/c1cc(NC(=S)OC(C)C)ccc1Cl`, the growth was 53.5% [100 µM] (inactive) and 36.1% [100 µM] (inactive).
On the same count and under the same terms, as for `O=C(O)CCCC(=O)Nn1c(Cc2ccc(Cl)cc2)n[nH]c1=O`, the figure is 85.5% [100 µM] (inactive) and 95% [100 µM] (inactive); as for `O=C1NC(=O)C2(CCc3ccccc32)N1` (stereo not given), 105% (inactive) and 99.5% (inactive); as for `COc1ccc(CCN(C)CCCC(C#N)(c2ccc(OC)c(OC)c2)C(C)C)cc1OC` (stereo not given), 97.1% (inactive) and 127% (inactive) and 95.8% (inactive).
As to `O=[N+]([O-])c1ccc(-n2[nH]nnc2=S)cc1`, the growth was 116% (inactive).
Take `C=C1C2CCC3C4(C)CCCC(C)(C(=O)O)C4CCC3(C2)C1OC(=O)/C(C)=C/C` (stereo not given): the growth was 27.3% [100 µM] (inactive) and 79.6% [100 µM] (inactive).
On the same count and under the same terms, as for `CC1CC(=O)N(N(C)C)C2(C#N)C(=O)N=C(N)C12C#N` (stereo not given), the figure is -31.9% [100 µM] (active) and -94.2% [100 µM] (active).
The same measure, in the same setting: as for `COC(=O)/C=C/c1cc(O)c2c(c1)C(C(=O)OC)C(c1ccc(O)c(O)c1)O2` (stereo not given), the figure is 55% (inactive) and 51.8% (inactive); as for `NC(=O)CC1OC(=O)Cc2cc3c(c(O)c21)C(=O)c1c(O)cccc1C3=O` (stereo not given), 57.5% [100 µM] (inactive).
On the same count and under the same terms, as for `COc1ccc(N=C(C)C(C)=Nc2ccc(OC)cc2)cc1`, the figure is 77.8% [100 µM] (inactive) and -88.6% [100 µM] (active); as for `COc1ccccc1/C=N\N=C(N/N=C/c1ccccc1OC)N/N=C/c1ccccc1OC`, 110% (inactive) and 57.7% (inactive); as for `COC(=O)c1cc(C#N)[nH]c1-c1ccsc1`, 93.8% [100 µM] (inactive) and 19.4% [100 µM] (inactive).
Regarding `OC(COc1cccc2ccccc12)CN1CCN(c2ccc(Cl)cc2)CC1` (stereo not given), the growth was 70.8% (inactive) and 101% (inactive).
Still for that read-out and setting: as for `Nc1ccc(N=Nc2ccc(S(=O)(=O)O)cc2)cc1S(=O)(=O)O`, the figure is 115% (inactive) and 97.6% (inactive); as for `NC(=O)NO`, 113% (inactive) and 85% (inactive).
Turning to `CCOC(=O)C(C(=O)OCC)C(c1ccccc1)N1CCN(c2ccccc2)CC1` (stereo not given), the growth is 98.1% (inactive) and 113% (inactive).
`CCOC(=O)c1cc(C)nc2c1c(=O)n(-c1ccccc1)c(=O)n2CCCCN1CCN(c2ncccn2)CC1`: the growth is 116% [100 µM] (inactive) and 111% [100 µM] (inactive).

Staying with this assay, now noted: 100 µM.
Turning to `Cc1[nH]c(-c2nc3ccccc3[nH]2)c(C)c1C(=O)NC(C)C1CCCCC1` (stereo not given), the growth is -91% (active).
